In all, about 310,000 compounds went through this assay and about 14,000 (4.5%) showed an effect of 50% or more. The effect is printed as a negative number. The list comes from a sample in which strong results are over-represented; it also holds similar structures and randomly drawn compounds.
Molecular target: human ether-à-go-go-related gene (hERG) potassium channel (human, UniProt Q12809)
Test: primary screen, population patch clamp on CHO cells stably expressing hERG; higher = less effect of the substance
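Further: peak tail current of the secondary pulse compared with the same well before compound.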

Chain of human ether-à-go-go-related gene (hERG) potassium channel (Q12809 whole entry, looked up): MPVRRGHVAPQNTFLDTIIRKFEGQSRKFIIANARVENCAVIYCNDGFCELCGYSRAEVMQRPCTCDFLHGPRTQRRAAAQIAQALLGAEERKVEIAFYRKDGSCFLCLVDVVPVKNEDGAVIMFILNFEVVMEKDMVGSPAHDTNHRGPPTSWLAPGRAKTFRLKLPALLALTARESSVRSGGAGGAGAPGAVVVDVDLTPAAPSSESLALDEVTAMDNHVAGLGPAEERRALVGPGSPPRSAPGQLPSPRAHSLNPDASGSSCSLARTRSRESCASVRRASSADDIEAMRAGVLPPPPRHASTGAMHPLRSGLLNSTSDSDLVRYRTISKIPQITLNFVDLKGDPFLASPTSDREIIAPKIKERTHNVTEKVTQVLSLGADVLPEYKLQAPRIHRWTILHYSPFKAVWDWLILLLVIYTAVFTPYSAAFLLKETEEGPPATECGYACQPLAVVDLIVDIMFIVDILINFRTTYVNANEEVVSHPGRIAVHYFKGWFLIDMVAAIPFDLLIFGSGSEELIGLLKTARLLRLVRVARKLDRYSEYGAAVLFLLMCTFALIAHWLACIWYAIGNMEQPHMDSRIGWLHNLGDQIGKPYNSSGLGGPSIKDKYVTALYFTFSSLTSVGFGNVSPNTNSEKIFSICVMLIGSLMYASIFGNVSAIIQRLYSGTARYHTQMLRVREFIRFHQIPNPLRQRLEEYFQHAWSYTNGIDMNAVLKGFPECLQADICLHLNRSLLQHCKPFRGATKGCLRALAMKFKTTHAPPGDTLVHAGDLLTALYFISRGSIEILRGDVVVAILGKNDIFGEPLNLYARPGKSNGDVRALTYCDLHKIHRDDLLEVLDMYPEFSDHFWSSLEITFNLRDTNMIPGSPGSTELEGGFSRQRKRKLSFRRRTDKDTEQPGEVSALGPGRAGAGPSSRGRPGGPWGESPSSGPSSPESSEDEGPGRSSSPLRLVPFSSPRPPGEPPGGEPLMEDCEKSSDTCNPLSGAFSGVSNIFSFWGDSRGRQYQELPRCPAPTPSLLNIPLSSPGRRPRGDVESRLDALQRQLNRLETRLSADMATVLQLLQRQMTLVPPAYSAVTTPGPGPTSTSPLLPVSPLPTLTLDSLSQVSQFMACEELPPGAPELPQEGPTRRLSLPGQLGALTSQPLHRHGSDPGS

| Structure (SMILES) | hERG current change (%, negative = inhibition) at 10uM |
| --- | --- |
| N#CC(C#N)=NNc1ccc([N+](=O)[O-])cc1 | -2.55% |
| CCCCCCn1c(C(C)NC(=O)c2ccco2)nc2ccccc21 (centres unmarked) | -59.9% |
| Cn1nc(-c2ccc(Cl)cc2)c2cc(C(=O)N3CCN(C(=O)c4ccco4)CC3)sc21 | -20.7% |
| Cc1ccc(-c2c(C(=O)N/N=C/C3CC=CCC3)nnn2-c2nonc2N)cc1 (centres unmarked) | 20.5% |
| CCCc1cc(C(=O)NC(C)C2CCCO2)cs1 (centres unmarked) | 7.72% |
| CC(C)OCCCNC(=O)c1ccc2c(=O)n(Cc3ccc4c(c3)OCO4)c(=S)[nH]c2c1 | 21.3% |
| O=C(Nc1ccccc1N1CCCCC1)c1cccc([N+](=O)[O-])c1 | 9.03% |
| CCOc1ccc(N2CC(C(=O)NCc3ccc(F)cc3)CC2=O)cc1 (centres unmarked) | -27.3% |
| Cc1ccc2c(c1)sc(-c1ccc(N(C)C)cc1)[n+]2C.[I-] | -60% |
| Cc1nn(-c2ccccn2)c2c1C(c1ccncc1)C1=C(CC(C)(C)CC1=O)N2 (centres unmarked) | -50.8% |
| O=C(c1n[nH]c(=O)c2ccccc12)N1CCN(Cc2ccc3c(c2)OCO3)CC1 | 2.15% |
| Br.COc1ccc(C2=Nn3c(C)nnc3SC2)cc1 | 0.091% |
| O=C(N/N=C/C=C/c1ccccc1)c1cccc(Br)c1 | 5.3% |
| C/C(=N\NC(=O)c1ccncc1)c1cccc(NC(=O)c2ccc(C(C)(C)C)cc2)c1 | -53.7% |
| CCC(C(=O)N1CCN(c2ncccn2)CC1)c1ccccc1 (centres unmarked) | -0.742% |
| O=C(Nc1nnc(C2=COCCO2)o1)c1cccc(F)c1 | 16.7% |
| CCOc1ccccc1Nc1nnc(SC(C)C(=O)Nc2nc(-c3ccccc3)cs2)s1 (centres unmarked) | 1.46% |
| Cn1c(SCC(=O)N/N=C/c2ccco2)nc2ccccc21 | -2.38% |
| O=C1CC2(CCCC2)Oc2ccc(Cl)cc21 | 8.19% |

| Structure (SMILES) | hERG current change (%, negative = inhibition) at 10uM |
| --- | --- |
| COc1cc(NC(=O)COC(=O)CCCC2=NS(=O)(=O)c3ccccc3N2)cc(OC)c1 | 14.4% |
| O=C(NCC(c1ccco1)N1CCCC1)c1cccc(NS(=O)(=O)c2ccccc2)c1 (centres unmarked) | -5.9% |
| COc1ccc(C(C(=O)NC2CCCC2)N(C(=O)c2snc(-c3ccc(F)cc3)c2N)c2ccc(F)cc2)cc1 (centres unmarked) | 1.29% |
| COc1ccc(OC)c(N(CC(=O)NCC2CCCO2)S(=O)(=O)c2ccccc2)c1 (centres unmarked) | 8.03% |
| Cc1ccc(C(=O)N2CCCCC2)cc1S(=O)(=O)N1CCOCC1 | 22% |
| O=C(CN(C(=O)c1csnn1)c1ccccc1)NCCc1ccccc1 | -15% |
| CC(C)Oc1ccc(C(CC(=O)NCCCN(C)C)c2ccc(F)cc2)cc1 (centres unmarked) | -57.1% |
| O=C(CNC(=O)c1ccccc1)NCC(=O)OCc1ccc(Cl)cc1 | -29.3% |
| COc1ccccc1/C=C/C=N/NC(=O)CN1CCN(S(=O)(=O)c2ccc(C)cc2)CC1 | -50.2% |
| O=C(COc1ccc(CO)cc1)Nc1ccc(F)cc1 | 0.156% |
| COC(=O)/C(C#N)=C/c1c(Oc2cccc(C)c2C)nc2ccccn2c1=O | -12.6% |
| Cc1ccc(C(=O)N(Cc2cccnc2)Cc2cc3cc(C)ccc3n3nnnc23)cc1 | -23.8% |
| Cc1c(CCOC(=O)C23CC4CC(CC(C4)C2)C3)sc[n+]1Cc1ccccc1.[Cl-] | -8.89% |
| COc1ccc(/C=C(\NC(=O)c2ccccc2)C(=O)NCc2cccnc2)cc1 | -70.5% |
| COc1ccc(CC(NC(C)=O)C(=O)NC2CCN(S(=O)(=O)c3ccccc3)CC2)c(OC)c1 (centres unmarked) | 20.5% |
| Cn1c(C(=O)NC2CCCCC2)cc2sccc21 | -7.87% |
| Cc1ccc(-c2noc(CN3CCN(C(c4ccccc4)c4ccccc4)CC3)n2)cc1 | 7.84% |
| C=CCN1CCN(C(=O)CCCc2ccccc2)CC1 | 26.1% |
| Fc1cccc(Cl)c1Cn1nnc(-c2ccc(N3CCOCC3)cc2)n1 | 8.99% |

| Structure (SMILES) | hERG current change (%, negative = inhibition) at 10uM |
| --- | --- |
| N/C(=N\OC(=O)c1ccc(OCC(F)(F)F)nc1)c1ccc(Cl)cc1 | 19.5% |
| Cc1nc(N2CCN(C(=O)c3cccs3)CC2)c2c3c(sc2n1)CCCC3 | -63.8% |
| Cc1ccc(C(=O)N/C(=C/c2cccs2)C(=O)NCc2ccco2)cc1 | -15.8% |
| COc1ccc(-n2cc(CNCCc3ncc(C)[nH]3)c(-c3ccccc3Cl)n2)cc1 | -63.6% |
| Cc1ccc2c(c1)cc(CN(Cc1cccnc1)C(=O)c1ccccc1)c1nnnn12 | -78% |
| Cl.c1ccc(-c2ccccc2OCCOCCN2CCc3ccccc3C2)cc1 | -28.7% |
| Cc1cccc(OCC(=O)OCC(=O)c2c(N)n(C)c(=O)n(C)c2=O)c1C | -1.84% |
| COc1cccc(OCc2cc(C(=O)N3CCN(C(C)=O)CC3)no2)c1 | -1.97% |
| O=c1[nH]n2c(C(F)(F)F)cc(C3CC3)nc2c1N=Nc1ccccc1 | 12.2% |
| Cc1ccccc1NS(=O)(=O)c1ccc(C(=O)NCC(c2ccco2)N2CCCCC2)cc1 (centres unmarked) | 5.89% |
| COc1cccc(NC(=O)N(CCCN2CCOCC2)C(C)c2cc3cccc(OC)c3o2)c1 (centres unmarked) | -29.4% |
| C1=C(CCNc2ncnc3c2cnn3-c2ccccc2)CCCC1 | 8.79% |
| CCCc1nn2c(=O)cc(CSCC(=O)Nc3ccc(F)cc3)nc2s1 | -1.51% |
| CCN(CC)CCn1c2c(c(SCC(=O)Nc3ccc(C)c(F)c3)nc1=O)CCCC2 | -70.1% |
| Cc1nn(CC(=O)Nc2cc(S(=O)(=O)N(C)C)ccc2Cl)c(C)c1[N+](=O)[O-] | -20.9% |
| COc1ccc(CNC(=O)C[C@H]2C(=O)N(Cc3ccc(OC)cc3)C[C@@H]2Cc2ccccc2)cc1 | -45.9% |
| Cl.OC(COc1ccccc1)CN1C2=NCCCN2c2ccccc21 (centres unmarked) | -67% |
| COc1ccc(CCC(C)Nc2ccc(F)cc2)cc1 (centres unmarked) | -3.78% |
